Consider seven molecules from PubChem BioAssay (NCATS).

Values joined by “and” are separate entries in the source; they are usually repeats but may differ in a detail not shown here. Equal values may be shown once. A number with no mark means an inactive call. Records with an inconclusive call do not appear. Active and inactive are the calls of the source. Unless noted, calls come from the whole dose curve; as a rule, active = well fitted curve in the direction sought with a large enough effect; inconclusive = small, poorly fitted or top-dose-only effect, or another doubt; inactive = no such curve, though single readings can be large; an effect the other way counts as inactive or inconclusive.

The nature of assay [1]: Cell Viability - HUV-EC-C (AID 542).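 Note: cells exposed to compound for 40 hours; % is set by controls: 0 for no effect and ±100 for the full control effect; nearly all actives have a fitted effect of over 35% in size.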 The procedure, abridged:
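Concentration-dependent ATP loss in HUV-EC-C cells is the measure. Exposure lasts 40 hr at 37 °C; luminescence follows CellTiter-Glo addition, and Hill fits give AC50.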

Assay [2] can be described thus: Cell Viability - SH-SY5Y (AID 544).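 For viability change, negative = cytotoxic: 0% = DMSO alone and -100% = 100 µM tamoxifen.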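 Note: cells exposed to compound for 40 hours; nearly all actives have a fitted effect of over 55% in size.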 Note: potency is the fitted concentration of half-maximal effect. Conditions: SH-SY5Y neuroblastoma cell viability; viability change, negative = cytotoxic: at 92.2 µM (top of the series). Summed up:
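Quantitative HTS in SH-SY5Y neuroblastoma cells, 40 hr treatment at 37 °C, ATP content by luciferase luminescence; AC50 from Hill fits.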

Assay [3] in a line: Cell Viability - Renal Proximal Tubule (AID 545).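 Note: cells exposed to compound for 40 hours; 0% = DMSO only and -100% = 100 µM tamoxifen; nearly all actives have a fitted effect of over 40% in size.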 The procedure, abridged: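 Primary rat renal proximal tubule cells (1000/well) were treated with compounds for 40 hr at 37 °C in complete medium. Intracellular ATP was measured by CellTiter-Glo luminescence, and AC50 values came from Hill-equation fits of concentration-response data.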
Assay [4] is described as follows: Cell Viability - Mesenchymal (AID 546).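 Note: cells exposed to compound for 40 hours before reading; 0% = DMSO only and -100% = 100 µM tamoxifen.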 The procedure, abridged: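 In this qHTS cytotoxicity format, glomerulus-derived human mesenchymal kidney cells received compound for 40 hr, then luciferase-based ATP quantitation. Concentration-response data were fitted with the Hill equation.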
Assay [5] is described as follows: Cell Viability - LYMP1-003 - Assay at 40 hr (AID 964). Note: % is set by controls: 0 for no effect and ±100 for the full control effect; nearly all actives have a fitted effect of over 60% in size. Summed up:
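Acute toxicity is scored as a concentration-dependent loss of intracellular ATP in LYMP1-003 cells (2500/well, complete medium) after 40 hr at 37 C, measured by CellTiter-Glo luminescence; AC50 values derive from standard Hill modelling.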

The nature of assay [6]: Cell Viability - LYMP2-011 (AID 969).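 Note: cells exposed to compound for 24 hours; 0% = DMSO only and full inhibition = 92 µM tetraoctylammonium bromide; nearly all actives have a fitted effect of over 60% in size.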 Summed up:
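Cells seeded at 2500 per well rest 5 hr before compound addition, then incubate 24 hr at 37 C. CellTiter-Glo reagent is added for 30 min at room temperature before luminescence detection.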

The nature of assay [7]: Cell Viability - LYMP2-002 (AID 977).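 Note: compound exposure lasted 24 h at 37 °C; plate controls were DMSO only for no effect and 92 µM tetraoctylammonium bromide for full effect.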 Summed up: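 In this qHTS viability screen, 2500 human lymphoblastoid cells per well receive compound for 24 hr at 37 C, and luciferase-based ATP luminescence gives the viability signal. Tetraoctylammonium bromide serves as positive control.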
Assay [8] in a line: Cell Viability - LYMP2-010 (AID 981).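 Note: cells exposed to compound for 24 hours at 37 °C; % is set by controls: 0 for no effect and ±100 for the full control effect; nearly all actives have a fitted effect of over 55% in size.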 The procedure, abridged:
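This 24 hr viability screen uses LYMP2-010 lymphoblastoid cells, quantifies ATP via luciferase luminescence, and derives AC50 from Hill fits of qHTS concentration-response data.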

For assay [9], the target named is Peroxisome proliferator-activated receptor delta (Homo sapiens) (UniProt Q03181). As to the kind of experiment: qHTS assay for small molecule agonists of peroxisome proliferator-activated receptor delta signaling (AID 588534; calls by dose curve;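 note: 0% = DMSO basal wells and 100% = positive control agonist at 10 µM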). Summed up: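 EC50 and efficacy values derive from Hill fits of a concentration series in a beta-lactamase reporter cell assay. Exposure is 18 hrs at 37 C, with CCF4 fluorescence as the readout.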

Assay [10] concerns the target Retinoic acid receptor RXR-alpha (Homo sapiens) (UniProt P19793). As to the kind of experiment: qHTS assay for small molecule agonists of retinoid X receptor alpha signaling (AID 588544; calls by dose curve;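 note: 0% = DMSO basal wells and 100% = reference agonist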). (qHTS replaces the single test concentration by a dilution series.)
Assay [11] addresses Thyroid hormone receptor beta (Homo sapiens) (UniProt P10828). As to the kind of experiment: qHTS assay for small molecule agonists of thyroid hormone receptor beta signaling (AID 588545; calls by dose curve). Summed up: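 Cells (2500/well) were seeded, incubated 4 hrs at 37 C, dosed with a compound series, incubated 18 hrs, loaded with CCF4 dye for 2 hrs at RT, then read for fluorescence. Data were scaled between DMSO (0%) and 10 nM T3 (100%).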

The target in assay [12] is Retinoic acid receptor RXR-alpha (Homo sapiens) (UniProt P19793). As to the kind of experiment: qHTS assay for small molecule antagonists of retinoid X receptor alpha signaling (AID 588546; active = well fitted inhibition curve with a large enough effect in the signal ratio, with a control signal flat, not every such curve was filed as active; the % refers to the signal ratio; note: % is set by controls: 0 for no effect and ±100 for the full control effect). Conditions: HEK293T RXRa-UAS-bla, beta-lactamase ratio, antagonist mode. Summed up: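 Beta-lactamase reporter inhibition, read as CCF4 fluorescence ratio (ex 405, em 460/530 nm) after 2 h at RT. HEK293T UAS-bla cells, 2500/well, were stimulated with 9-cis-RA at 500 or 100 nM final alongside test compound for 18 h at 37 C.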

The target of assay [13] is Thyroid hormone receptor beta (Homo sapiens) (UniProt P10828). As to the kind of experiment: qHTS assay for small molecule antagonists of thyroid hormone receptor beta signaling (AID 588547; active = well fitted inhibition curve with a large enough effect in the signal ratio, with a control signal flat, not every such curve was filed as active; the % refers to the signal ratio;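 note: cells stimulated with 0.4 nM T3 agonist during compound exposure; % is set by controls: 0 for no effect and ±100 for the full control effect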). The settings on record: TR-UAS-bla HEK293, beta-lactamase ratio, antagonist mode, 18 h. The procedure, abridged: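 TR-UAS-bla GripTite HEK293 cells in 2% charcoal/dextran FBS medium were preincubated 4 h at 37 C, given compound (0.59 nM to 92 uM) plus 0.4 nM T3 (final) for 18 h, then CCF4 for 2 h at RT; Hill fit gave IC50.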

A short description of assay [14]: qHTS assay for small molecule disruptors of the mitochondrial membrane potential - 1 hr assay (AID 651754; calls by dose curve; note: % is set by controls: 0 for no effect and ±100 for the full control effect; nearly all actives have a fitted effect of over 35% in size). Summed up: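 In this qHTS format, a 1 hr compound treatment of HepG2 cells precedes Mito-MPS staining, and membrane potential is judged from aggregate (red) against monomer (green) fluorescence intensity.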
A short description of assay [15]: qHTS assay for environmental chemicals that activate the Aryl hydrocarbon Receptor (AhR) signaling pathway (AID 651777). Note: % of control where 0% means no effect; nearly all actives have a fitted effect of over 15% in size. The settings on record: 1A2-DRE human hepatoma cells, luciferase, 24 h; activation: active compounds read high. Summed up:
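Quantitative HTS in stably transfected human liver-derived cells whose luciferase gene sits downstream of the CYP1A2 promoter and dioxin response element. After 24 hr exposure at 37 C, One-Glo luminescence was measured.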

Assay [16] is described as follows: qHTS assay for small molecule agonists of the antioxidant response element (ARE) signaling pathway measured by Nrf2-dependant transcriptional activity (AID 720636; active = well fitted curve in the direction sought with a large enough effect in the repeat runs; an effect the other way counts as inactive or inconclusive; note: % of control where 0% means no effect). The procedure, abridged: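 Quantitative HTS format in HepG2 cells stably expressing an ARE-luciferase reporter; 16 hr compound treatment at 37 C, luciferase signal detected with ONE-Glo.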
Assay [17] is described as follows: qHTS assay for small molecule antagonists of the retinoid-related orphan receptor gamma (ROR-gamma) signaling pathway - cell viability counter screen (AID 720652; active = well fitted curve in the direction sought with a large enough effect in the repeat runs; an effect the other way counts as inactive or inconclusive;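 note: CHO reporter cells with doxycycline-induced ROR-gamma expression; compound exposure lasted 16 hr before ATP read; % is set by controls: 0 for no effect and ±100 for the full control effect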). Summed up: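 ATP-based viability readout in the ROR-gamma reporter CHO cells after 16 hr compound exposure under doxycycline induction.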
In assay [18] the target is Nuclear receptor subfamily 1 group I member 2 (Rattus norvegicus) (UniProt Q9R1A7). As to the kind of experiment: qHTS assay for small molecule activators of the rat pregnane X receptor (rPXR) signaling pathway (AID 651751; call rule not given here; note: 0% is about no effect). The settings on record: rPXR reporter cells, luciferase (One-Glo), 24 h.
Assay [19] is described as follows: qHTS assay for small molecule activators of the human pregnane X receptor (PXR) signaling pathway (AID 720659; call rule not given here; note: 0% is about no effect).
The nature of assay [20]: Cell Viability - LYMP2-012 (AID 982).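 Note: cellular ATP by luciferase luminescence where a drop means cytotoxicity; cells exposed to compound for one day before reading; 0% = DMSO only and full loss = 92 µM tetraoctylammonium bromide; nearly all actives have a fitted effect of over 55% in size.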

Sequence of Thyroid hormone receptor beta (Homo sapiens) (P10828 whole entry, looked up): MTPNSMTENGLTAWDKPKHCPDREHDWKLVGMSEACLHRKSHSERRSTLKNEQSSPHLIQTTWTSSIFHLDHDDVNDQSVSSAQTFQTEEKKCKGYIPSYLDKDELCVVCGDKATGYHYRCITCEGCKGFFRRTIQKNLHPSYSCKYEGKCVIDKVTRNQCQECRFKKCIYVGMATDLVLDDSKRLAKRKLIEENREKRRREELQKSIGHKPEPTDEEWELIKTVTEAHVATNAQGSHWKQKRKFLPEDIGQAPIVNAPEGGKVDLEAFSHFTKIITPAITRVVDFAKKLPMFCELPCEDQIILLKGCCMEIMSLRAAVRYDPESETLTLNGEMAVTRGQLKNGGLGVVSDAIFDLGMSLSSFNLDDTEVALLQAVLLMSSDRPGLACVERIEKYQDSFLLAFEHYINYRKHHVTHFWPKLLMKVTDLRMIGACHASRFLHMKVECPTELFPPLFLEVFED
Sequence of Nuclear receptor subfamily 1 group I member 2 (Rattus norvegicus) (Q9R1A7 whole entry, looked up): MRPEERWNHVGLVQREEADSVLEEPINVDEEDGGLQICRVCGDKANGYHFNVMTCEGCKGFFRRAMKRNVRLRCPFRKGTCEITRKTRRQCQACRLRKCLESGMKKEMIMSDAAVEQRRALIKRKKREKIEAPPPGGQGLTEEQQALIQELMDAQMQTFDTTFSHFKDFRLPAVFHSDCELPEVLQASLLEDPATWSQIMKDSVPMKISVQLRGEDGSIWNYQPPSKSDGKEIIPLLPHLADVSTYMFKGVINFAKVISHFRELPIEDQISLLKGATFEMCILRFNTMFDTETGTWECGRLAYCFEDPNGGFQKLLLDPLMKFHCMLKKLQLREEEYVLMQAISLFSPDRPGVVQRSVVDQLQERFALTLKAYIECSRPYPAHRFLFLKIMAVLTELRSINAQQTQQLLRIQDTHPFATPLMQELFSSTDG
Sequence of Retinoic acid receptor RXR-alpha (Homo sapiens) (P19793 whole entry, looked up): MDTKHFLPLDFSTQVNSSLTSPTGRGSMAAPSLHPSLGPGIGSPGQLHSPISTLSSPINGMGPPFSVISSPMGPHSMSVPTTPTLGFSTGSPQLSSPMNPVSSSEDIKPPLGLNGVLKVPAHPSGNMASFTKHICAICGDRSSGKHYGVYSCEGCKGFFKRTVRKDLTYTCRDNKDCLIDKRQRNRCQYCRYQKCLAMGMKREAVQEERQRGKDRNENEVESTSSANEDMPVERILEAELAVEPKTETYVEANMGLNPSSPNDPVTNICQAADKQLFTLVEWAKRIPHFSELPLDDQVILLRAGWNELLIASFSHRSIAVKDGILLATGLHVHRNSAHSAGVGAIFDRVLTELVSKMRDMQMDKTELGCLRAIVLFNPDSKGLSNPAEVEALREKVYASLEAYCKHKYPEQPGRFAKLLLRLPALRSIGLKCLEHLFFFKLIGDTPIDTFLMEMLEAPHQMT
Sequence of Peroxisome proliferator-activated receptor delta (Homo sapiens) (Q03181 whole entry, looked up): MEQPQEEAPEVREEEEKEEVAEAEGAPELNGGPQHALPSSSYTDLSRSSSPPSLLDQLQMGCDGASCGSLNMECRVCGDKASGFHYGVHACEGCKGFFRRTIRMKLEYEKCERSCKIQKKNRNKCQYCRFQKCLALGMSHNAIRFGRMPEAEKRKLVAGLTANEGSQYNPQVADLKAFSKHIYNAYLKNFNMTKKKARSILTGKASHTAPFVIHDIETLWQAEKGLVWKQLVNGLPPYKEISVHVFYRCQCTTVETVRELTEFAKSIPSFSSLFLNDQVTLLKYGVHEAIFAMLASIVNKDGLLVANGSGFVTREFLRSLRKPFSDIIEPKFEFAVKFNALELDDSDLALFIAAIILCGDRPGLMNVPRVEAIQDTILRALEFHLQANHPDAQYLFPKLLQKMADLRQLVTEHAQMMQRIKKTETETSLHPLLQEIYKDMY

`O=C(O)CBr`: the Potency entry in assay [1], in assay [2], in [4], in assay [5], in assay [6] and in assay [7] was “inactive” each time. The Potency entry in [8], in [11], in [14], in assay [16] and in [17] was “inactive” each time. The result in [3], in assay [9], in assay [10] and in [19] was inactive. Also, the max response in [12] is -0.759%; in [18], 2.42%. Further, in assay [13], the activity change % (negative = inhibition) was 11.6%. In addition, the activation in assay [15] was -0.817%.
For `CCCCC#N`, the Potency result in [1], in assay [2], in assay [4], in assay [5], in assay [6] and in [7] was “inactive” in each case. Further, the Potency result in assay [8], in assay [20], in [14], in [16] and in [17] was “inactive” each time. The molecule was classed as inactive in assay [3], in assay [9] and in [19]. The max response in assay [12] is 11.5%; in assay [18], -0.572%. Further, the activity change % (negative = inhibition) in assay [13] is -12.9%. In addition, in [15], the activation was 1.07%.
In the case of `COC(=O)Nc1nc2ccccc2[nH]1`, the Potency in assay [2] is 7.94 µM (active). The Potency result in assay [4], in assay [6], in [7], in assay [8], in [20] and in [14] was “inactive” in each case. Further, the Potency entry in [17] is “inactive”. For the same molecule, in assay [9], the call was inactive. For the same molecule, in assay [13], the activity change % (negative = inhibition) was -22.5% and -22.8%.
With `O=C(O)C(Cl)Br` (stereo not given), the Potency entry in [2], in assay [4], in assay [5], in [6], in [7] and in assay [8] was “inactive” each time. Besides, the Potency result in [20], in assay [14], in [16] and in assay [17] was “inactive” throughout. Besides, the molecule was called inactive in assay [3], in assay [9] and in assay [19]. The max response is 0.341% in assay [12] and -1.1% in assay [18]. Further, the activity change % (negative = inhibition) in assay [13] is 7.08%. Moreover, the activation in [15] is 0.968%.
On to `O=Cc1ccc(Cl)cc1Cl`, for which the Potency result in assay [1], in assay [2], in [5], in assay [6], in assay [8] and in [11] was “inactive” in each case. Besides, the Potency entry in assay [14], in assay [16] and in assay [17] was “inactive” each time. Moreover, the result in assay [3], in assay [9], in assay [10] and in assay [19] was inactive. Moreover, the max response in [12] was 2.38%; in assay [18], 2.77%. Further, in assay [13], the activity change % (negative = inhibition) is 0.009%. Also, in assay [15], the activation is -0.378%.
As to `Clc1ccc(Cl)c(Cl)c1`, the Potency entry in [1], in assay [2], in [4], in assay [6], in assay [7] and in assay [8] was “inactive” in each case. Further, the Potency result in assay [20], in [11], in assay [14] and in assay [17] was “inactive” throughout. The molecule was called inactive in [9] and in assay [10]. In addition, the max response in [12] was 7.63% and -21.3%; in assay [18], 1.05% and -0.643%. In assay [13], the activity change % (negative = inhibition) was -0.795% and 9.45%. In [15], the activation is 0.0505% and 0.0105%.
`CC[N+](=O)[O-]`: the Potency entry in assay [1], in [2], in [4], in assay [5], in assay [6] and in [7] was “inactive” in each case. Moreover, the Potency result in assay [8], in assay [20], in assay [14], in assay [16] and in assay [17] was “inactive” each time. The molecule was called inactive in [3], in [9], in [10] and in [19]. In addition, the activity change % (negative = inhibition) in assay [13] is -0.712%. The activation in assay [15] was -0.343%. Further, in [18], the max response was -6.68%.
